# Inconclusive results are not listed. The source made the active and inactive calls. Calls follow the shape of the dose curve; as a rule, active = well fitted cell-killing curve with a large enough effect; inconclusive = small, poorly fitted or top-dose-only effect, or effect the other way; inactive = no such curve, though single readings can be large or run the other way.
# Test: Quantitative High-Throughput drug screen in 47 multiple myeloma cell lines against the NCATS MIPE library collection: KMS28BM_JCRB cell viability assay (AID 1919874); also: nearly all actives have a fitted effect of over 35% in size
# Conditions: CellTiter-Glo ATP, 48 h; series mostly up to 45.8 µM; viability, % of control: at the top concentration
# How it was run: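 MIPE 4.0 approved/investigational drugs; 500 cells/well; 48 h 37 °C humidified 5% CO2; CTG luminescence readout; DMSO = 100%, media = 0% viability.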
# Potency is read from the fitted curve at half-maximal effect.
Compound,"viability, % of control",Potency
c1cc(CN2CCCNCCNCCCNCC2)ccc1CN1CCCNCCNCCCNCC1,121% (inactive),–
CCS(=O)(=O)Nc1ccc2[nH]c(O)c(C(=Nc3ccc(CN4CCCCC4)cc3)c3ccccc3)c2c1,–,0.132 µM (active)
COc1cc2c(cc1O)CCC1C2CC[C@@]2(C)C1CC[C@@H]2O (stereo not given in full),–,0.935 µM (active)
C[C@H]1[C@@H](OC(=O)CCC(=O)O)O[C@@H]2O[C@@]3(C)CC[C@@H]4[C@H](C)CC[C@@H]1[C@@]24OO3,–,14.8 µM (active)
OCCNC1CCCc2c1[nH]c1ccc(-c3ccccc3)cc21 (stereo not given),–,20.9 µM (active)
CC(=O)N[C@H]1[C@@H]([C@H](O)[C@H](O)CO)OC(C(=O)O)=C[C@@H]1N=C(N)N,125% (inactive),–
CC(=O)O[C@]1(C(C)=O)CC[C@H]2[C@@H]3C=C(C)C4=CC(=O)CC[C@]4(C)[C@@H]3CC[C@@]21C,125% (inactive),–
COc1ccc(CCC(=O)c2c(O)cc(O[C@@H]3O[C@H](CO)[C@@H](O)[C@H](O)[C@@H]3O[C@@H]3O[C@@H](C)[C@H](O)[C@@H](O)[C@@H]3O)cc2O)cc1O,118% (inactive),–
C[C@H](NC(=O)[C@@H](O)c1cc(F)cc(F)c1)C(=O)N[C@@H]1C(=O)N(C)c2ccccc2-c2ccccc21,104% (inactive),–
Cc1noc(-c2ccc(CSCCC(=O)O)cc2)c1NC(=O)OC(C)c1ccccc1Cl (stereo not given),93.1% (inactive),–
C[N+](C)([O-])CCNc1ccc(NCC[N+](C)(C)[O-])c2c1C(=O)c1c(O)ccc(O)c1C2=O,92.6% (inactive),–
COc1cc(OC)cc(-c2ccc3ncc4ccc(=O)n(-c5ccc(N6CCNCC6)c(C(F)(F)F)c5)c4c3c2)c1,–,4.69 µM (active)
CNC(=O)c1ccc(Nc2cc(Nc3ccccc3S(=O)(=O)C(C)C)c3cc[nH]c3n2)nc1,–,1.32 µM (active)
C[C@H](NC(=O)C(C#N)=Cc1cccc(Br)n1)c1ccccc1,–,7.43 µM (active)
Nc1nc2c(c(=O)[nH]1)N(C=O)[C@H](CNc1ccc(C(=O)N[C@@H](CCC(=O)O)C(=O)O)cc1)CN2,112% (inactive),–
CCCCOc1ccc(C(=O)Nc2ccc(F)cc2F)cc1,110% (inactive),–
CN(C)c1ccc2cc(C(=O)N[C@@H](CCCN=C(N)CCl)C(=O)NCc3ccccc3)ccc2c1,–,7.43 µM (active)
COC(=O)[C@H](CCCN=C(N)N)NS(=O)(=O)c1ccc(C)cc1,99.1% (inactive),–
CC(C)(C)c1nc2c3cc[nH]c(=O)c3c3cc(F)ccc3c2[nH]1,–,2.09 µM (active)
C=CCNc1c(O)cc2c(O)c1C[C@@H](C)C[C@H](OC)[C@@H](O)[C@@H](C)C=C(C)[C@H](OC(N)=O)[C@@H](OC)C=CC=C(C)C(=O)N2,–,0.935 µM (active)
CC[C@@]1([C@@H]2O[C@@H]([C@H]3O[C@@](O)(CO)[C@H](C)C[C@H]3C)C[C@H]2C)CC[C@H]([C@]2(C)CC[C@]3(C[C@H](O)[C@@H](C)[C@@H]([C@@H](C)[C@@H](OC)[C@H](C)C(=O)O)O3)O2)O1,–,0.575 µM (active)
CC(C)Oc1ccc(C(=O)N[C@H](CNC(=O)CN(C)C)Cc2ccc(-c3cn4cccc([C@H](C)O)c4n3)cc2)cc1Cl,–,1.66 µM (active)
CS[C@H]1SC[C@@H]2C(=O)N(C)[C@H](C(C)C)C(=O)OC[C@H](NC(=O)c3cnc4ccccc4n3)C(=O)N[C@H](C)C(=O)N(C)[C@@H]1C(=O)N(C)[C@H](C(C)C)C(=O)OC[C@H](NC(=O)c1cnc3ccccc3n1)C(=O)N[C@H](C)C(=O)N2C,–,0.0017 µM (active)
CCc1c(O)cc(O)c(C(=O)c2ccc(OCCN3CCOCC3)c(OC)c2)c1CC(=O)N(CCOC)CCOC,–,1.32 µM (active)
Cc1cn([C@@H]2O[C@H](CO)[C@@H](O)[C@H]2F)c(=O)[nH]c1=O,113% (inactive),–
CC(=CC(=O)Nc1ccccc1C(=O)O)c1ccc2ccccc2c1,126% (inactive),–
CC(=O)OCC(=O)[C@@]12N=C(C)O[C@H]1C[C@H]1[C@@H]3CCC4=CC(=O)C=C[C@]4(C)[C@@H]3[C@@H](O)C[C@@]12C,110% (inactive),–
OC[C@@H](O)[C@@H](O)[C@H](O)[C@@H](O)CO,119% (inactive),–
CC(=O)O[C@H]1C[C@@H]2CC[C@H]3[C@H]4C[C@H]([N+]5(C)CCCCC5)[C@@H](OC(C)=O)[C@@]4(C)CC[C@@H]3[C@@]2(C)C[C@H]1[N+]1(C)CCCCC1,103% (inactive),–
COc1cc2c(cc1OC)[C@@H]1C(=O)c3ccc4c(c3O[C@@H]1CO2)C=CC(C)(C)O4,–,5.9 µM (active)
